High-throughput results: PubChem, National Center for Advancing Translational Sciences (NCATS)
An excerpt weighted towards active compounds, which were near 11% of everything screened.
3T3 cytotox – cytotoxic compounds in NIH 3T3 cells; Potency, µM (doses to about 96.7 µM), without a hit: at the highest dose activity change, negative = cytotoxicity, most hits filed as inhibitors; AID 1345082; 94,000 compounds, 4.3% hits; NIH 3T3 viability, CellTiter-Glo ATP luminescence, 48-72 h; further: on the % scale 0 is the no-effect control and ±100 the full control effect; nearly all actives have a fitted effect of over 55% in size
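Cytotoxicity was measured by CellTiter-Glo ATP luminescence after 48 or 72 h compound exposure at 37 °C. Mouse NIH 3T3 fibroblasts were seeded at 400 cells/well and dosed by 23 nL pin transfer.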
HEK cytotox – kills HEK 293 cells. HEK 293 viability, ATP luminescence (CellTiter-Glo), 48-72 h. Potency, µM (series often up to 115 µM), for inactives: top-dose activity change, negative = cytotoxicity, actives largely listed as inhibitors. 94,000 compounds, 6.6% hits; further: on the % scale 0 is the no-effect control and ±100 the full control effect; nearly all actives have a fitted effect of over 60% in size
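qHTS cytotoxicity; HEK 293, 250 cells/well; compound pinned; 48 or 72 hr, 37 degree Celsius, 5% CO2, 95% humidity; CellTiter-Glo, 10 min RT; luminescence (ATP).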
NPR1 antag – antagonists of human natriuretic peptide receptor Npr1 | HEK293 hNpr1 GloSensor cGMP, ANP-stimulated luminescence | 76,000 compounds, 1.6% hits | P16066 | Potency, µM (top dose mostly 46.3 µM), for the others: at the top dose activity change, negative = inhibition, hits mostly inhibitors; calls by dose curve; further: on the % scale 0 is the no-effect control and ±100 the full control effect; nearly all actives have a fitted effect of over 60% in size
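Compound pre-incubated 30 min at room temperature on GloSensor-loaded HEK293 cells stably carrying hNpr1 and the pGS-40F cGMP biosensor. Stimulation uses hNppA at 0.1 nM final; luminescence is taken at baseline and 20 min post-agonist.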
Luciferase inh – inhibitors of firefly (Photinus pyralis) luciferase. purified P. pyralis luciferase, luminescence, biochemical. Potency, µM (titrated, usually from 115 µM), usual class: inhibitors. 76,000 compounds, 2.5% hits. AID 1347043; further: on the % scale 0 is the no-effect control and ±100 the full control effect; nearly all actives have a fitted effect of over 65% in size
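Inhibitors were tested against purified firefly luciferase in a biochemical, low-substrate format (both substrates at 10uM) and luminescence measured with a CCD imager.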
NPR1 antag cnf – hNpr1 antagonism, confirmation assay. shares compounds with NPR1 antag. HEK293 hNpr1 cGMP GloSensor luminescence, ANP-stimulated. Potency, µM (doses to about 57.6 µM), inactives show top-dose activity change, negative = inhibition, actives largely listed as inhibitors. 1,400 compounds, 76% hits; calls by dose curve; further: nearly all actives have a fitted effect of over 70% in size
Npr2 selectivity – hNpr2 antagonism, selectivity versus Npr1 | shares compounds with NPR1 antag | HEK293 hNpr2 GloSensor cGMP luminescence, CNP-stimulated | Potency, µM (doses to about 57.6 µM), for inactives: at the top dose activity change, negative = inhibition, usual class: inhibitors | 1,400 compounds, 67% hits | AID 1347046; calls by dose curve; further: nearly all actives have a fitted effect of over 70% in size
Target sequence (P20594 whole entry, looked up): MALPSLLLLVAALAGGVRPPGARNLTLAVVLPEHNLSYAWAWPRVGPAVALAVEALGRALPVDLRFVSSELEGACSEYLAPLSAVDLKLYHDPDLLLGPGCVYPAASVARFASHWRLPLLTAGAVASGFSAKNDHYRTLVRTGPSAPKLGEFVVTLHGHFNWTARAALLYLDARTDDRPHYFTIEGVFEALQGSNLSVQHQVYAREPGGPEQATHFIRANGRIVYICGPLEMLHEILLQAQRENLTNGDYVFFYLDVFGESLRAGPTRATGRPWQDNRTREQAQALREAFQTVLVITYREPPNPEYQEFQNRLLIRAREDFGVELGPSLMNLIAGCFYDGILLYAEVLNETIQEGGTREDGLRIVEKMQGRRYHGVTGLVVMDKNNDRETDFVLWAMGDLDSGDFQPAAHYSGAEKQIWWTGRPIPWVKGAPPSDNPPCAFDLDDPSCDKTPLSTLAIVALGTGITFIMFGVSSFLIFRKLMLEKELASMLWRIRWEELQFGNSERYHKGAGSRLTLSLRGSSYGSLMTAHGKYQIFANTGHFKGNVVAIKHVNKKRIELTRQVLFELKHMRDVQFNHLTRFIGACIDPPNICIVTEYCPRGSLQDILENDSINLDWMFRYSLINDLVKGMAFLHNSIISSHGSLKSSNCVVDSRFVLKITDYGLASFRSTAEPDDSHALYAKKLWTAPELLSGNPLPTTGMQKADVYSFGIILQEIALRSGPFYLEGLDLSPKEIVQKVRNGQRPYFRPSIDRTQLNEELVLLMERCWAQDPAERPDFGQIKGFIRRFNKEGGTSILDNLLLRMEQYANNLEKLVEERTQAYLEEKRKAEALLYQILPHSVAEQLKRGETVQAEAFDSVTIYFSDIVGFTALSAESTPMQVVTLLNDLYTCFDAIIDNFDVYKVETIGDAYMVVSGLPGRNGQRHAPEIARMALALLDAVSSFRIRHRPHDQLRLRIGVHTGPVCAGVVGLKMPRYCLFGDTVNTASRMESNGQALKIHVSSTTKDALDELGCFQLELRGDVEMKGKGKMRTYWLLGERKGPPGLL
FLuc counter – FLuc enzyme inhibition, Npr1 counter-screen. shares compounds with NPR1 antag. purified FLuc enzyme, luminescence, Km substrate. Potency, µM (doses to about 57.6 µM), without a hit: at the top dose activity change, negative = inhibition, usual class: inhibitors. 1,400 compounds, 0.7% hits; further: 0% is about no effect
GloSensor ctrl – reduces cGMP signal in GloSensor control cells. AID 1347051. 1,400 compounds, 69% hits. Potency, µM (top dose mostly 57.6 µM), for inactives: top-dose activity change, negative = inhibition, actives largely listed as inhibitors. shares compounds with NPR1 antag. HEK293 GloSensor cGMP, SNP-stimulated, luminescence; calls by dose curve; further: on the % scale 0 is the no-effect control and ±100 the full control effect; nearly all actives have a fitted effect of over 70% in size
Active calls of the source: *; i = inactive; ? = inconclusive; . = no result given; [ ] = remark or other dose. Unless noted, the call rests on the fitted dose curve; in most records, active means well fitted curve in the direction sought with a large enough effect; inconclusive means small, poorly fitted or top-dose-only effect, or another doubt; inactive means no such curve, though single readings can be large; an effect the other way counts as inactive or inconclusive. Potency means the concentration at half of the fitted maximal effect.

SMILES | 3T3 cytotox | HEK cytotox | NPR1 antag | Luciferase inh | NPR1 antag cnf | Npr2 selectivity | FLuc counter | GloSensor ctrl
O=C(NCc1ccc(F)c(F)c1)c1ccc2nnc(C3CC3)n2c1 | ? | -2%[172 µM] | . | . | . | . | . | .
O=C(NCC(F)F)c1cc(-c2cccc(C(F)(F)F)c2)c2nncn2n1 | -28% | ? | . | . | . | . | . | .
Cc1cccc(CC(=O)N2CCCN(c3cc(-c4ccc(Br)cc4)[nH]n3)CC2)c1 | 32µM* | ? | ? | i | ? | 24µM* | 3% | 24µM*
COc1cccc(-c2noc(CC3CCN(C(=O)c4ccc(N(C)C)cc4)CC3)n2)c1 | -17% | ? | 10µM* | i | 14µM* | 15µM* | -18% | 11µM*
COc1ccc(C(=O)N2CCC(N3C(=O)[C@H]4CN(Cc5ccccc5)C[C@H]4C3=O)CC2)cn1 | -21% | ? | . | . | . | . | . | .
Cc1ccc(CNC(=O)C(C)C2CCOCC2)cc1 (stereo not drawn) | 1% | 5% | 9% | i | . | . | . | .
Cc1noc(C)c1-c1cc2c(c(-c3ccccc3)c1)C(=O)N(C)C2 | ? | 40µM* | 28µM* | i | 28µM* | 18µM* | 1%[86.2 µM] | 18µM*
COCCNc1ccc2nnc(-c3ccccn3)n2n1 | ? | 0%[230 µM] | 3%[70.6 µM] | i | . | . | . | .
O=C(c1cc2n(n1)CC(c1ccc(Cl)cc1)OC2)N1CCN(c2ccc(Cl)cc2)CC1 (stereo not drawn) | ? | 32µM* | 13µM* | i | ? | ? | 0% | ?
COc1cccc(-c2noc(CC3CCN(C(=O)c4ccccc4C)CC3)n2)c1 | ? | ? | 13µM* | i | 12µM* | 17µM* | -5% | 12µM*
CCNC(=O)N1CCC2(CC1)CN(c1ccccc1)C2=O | i | -7% | 8% | i | . | . | . | .
Cc1nn(C)c(C)c1C(C)NC(=O)c1ccc(CC2CCN(C(=O)C3CC3)CC2)cc1 (stereo not drawn) | ? | ? | 11µM* | i | 17µM* | 17µM* | 8% | 15µM*
CCc1ccc(C(=O)NC2CCN(c3cnn(CC4CC4)c(=O)c3)CC2)cc1 | ? | ? | -22% | i | . | . | . | .
C[C@@H]1CN(c2cc(C3CC3)ncn2)C[C@@]1(O)C1CCC1 | -22% | ? | 3% | i | . | . | . | .
Cc1cnccc1CN(C)C(=O)c1cc(COc2ccc(-n3cncn3)cc2)on1 | ? | ? | 7.1µM* | i | 5.4µM* | 9.7µM* | 0% | 5.4µM*
CCc1noc(-c2cn(C3CCN(C(=O)c4ccc(C(C)(C)C)cc4)C3)nn2)n1 (stereo not drawn) | ? | ? | 16µM* | i | 24µM* | ? | -6% | 27µM*
CCCn1cc(C(=O)NCC2COc3cc(OC)ccc3C2)c(C)n1 (stereo not drawn) | ? | ? | 11µM* | i | 19µM* | 22µM* | -1% | 19µM*
O=C(NCc1ccccc1)c1ccc2c(c1)OCCN(c1ccccc1)C2 | ? | ? | ? | i | ? | ? | -1%[86.2 µM] | ?
COc1ccc(C(=O)N2CCC(n3cc(-c4nc(-c5ccccc5)no4)nn3)CC2)cc1 | ? | ? | ? | i | 22µM* | 24µM* | -16% | 22µM*
COc1ccc(C(=O)N2CCN(C(=O)c3nnn4c3COC(c3ccc(Cl)cc3)C4)CC2)cc1F (stereo not drawn) | -31% | ? | ? | i | 24µM* | 27µM* | 1% | 22µM*
COc1ccccc1-c1[nH]nc2ncc(C(=O)NCc3cccnc3)nc12 | . | . | . | . | 18µM* | 7µM* | 1%[86.2 µM] | -16%[86.2 µM]
COc1ccc(C2Cn3nnc(C(=O)N4CCN(C(=O)c5ccc(F)cc5Cl)CC4)c3CO2)cc1 (stereo not drawn) | -26% | ? | 11µM* | i | 22µM* | 22µM* | 0% | 19µM*
OC(c1cccc(C(F)(F)F)c1)c1nc(Nc2ccc3c(c2)OCO3)n[nH]1 (stereo not drawn) | ? | ? | ? | i | ? | ? | -14%[86.2 µM] | ?
c1csc(-c2ccnc(N[C@H]3CO[C@H]4[C@@H]3OC[C@@H]4NCC3CCCCC3)n2)c1 | 32µM* | ? | 7.9µM* | i | 11µM* | 18µM* | 1%[86.2 µM] | 9.9µM*
CN(Cc1ccnc2ccccc12)C(=O)c1cn(Cc2ccc(Cl)cc2)nn1 | ? | 35µM* | 10µM* | i | 14µM* | 17µM* | 3% | 12µM*
SMILES | 3T3 cytotox | HEK cytotox | NPR1 antag | Luciferase inh | NPR1 antag cnf | Npr2 selectivity | FLuc counter | GloSensor ctrl
CCC(C)NC(=O)N1CC(Oc2ccc(-c3noc(C4CCOCC4)n3)cc2)C1 (stereo not drawn) | ? | ? | 7.9µM* | i | 5.4µM* | 6.1µM* | -8% | 4.8µM*
O=C(CN1C(=O)NC(c2ccc(Cl)cc2)C2=C1COC2=O)Nc1ccc(Br)cc1F (stereo not drawn) | 28µM* | 35µM* | ? | i | 24µM* | ? | -1% | 27µM*
CC1(COc2cccnc2)COc2ccc(C(=O)NCc3ccc4c(c3)OCO4)cc2N1 (stereo not drawn) | ? | ? | 25µM* | i | 31µM* | 31µM* | 1%[86.2 µM] | 22µM*
CC(=O)c1c(C)nn(CCC(=O)NCc2noc(-c3ccccc3)n2)c1C | ? | -27% | ? | i | . | . | . | .
Cc1oncc1S(=O)(=O)N1C[C@H](CO)C[C@H](CN2CCCC2)C1 | 2% | -4% | 7% | i | . | . | . | .
Cn1cc(-c2cnc3[nH]cc(CC(=O)Nc4ccc(C(F)(F)F)cc4)c3c2)cn1 | ? | ? | ? | i | ? | ? | -1%[86.2 µM] | ?
Cc1ccccc1OCC(=O)NC1CCN(c2cc(-c3ccccc3)[nH]n2)CC1 | ? | 25µM* | 11µM* | i | 15µM* | 22µM* | -2% | 11µM*
